# Assay results from the supplement of paper PMC12636033.
# ± gives the standard deviation of the averaged measurements. In all, about 33,000 sequences were measured (“E-score (rank enrichment, -0.5 to 0.5)”: median about -0.0068, highest 2% from about 0.24 on). The sample as a whole holds a higher share of the highest values than the screen did.
# Test system: muMax20 (Max(13-93) K31hArg/K57hArg, M65Nle)
# Experiment: PBM 8-mer E-score (E-score (rank enrichment, -0.5 to 0.5)); higher = stronger preferential binding
# Protocol: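 Protein binding microarray (universal PBM chip covering all 10-mers in fixed probe flanks) with chemically synthesized human Max(13-93) bHLH-LZ analogs (not full-length Max) bearing noncanonical residues (hArg, Tha, Aib, Nle at 65) and aromatic Cys staples. Read-out per 8-mer (and its reverse complement): E-score (rank-based enrichment, -0.5 to 0.5) and Z-score of median probe intensity.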
row,Sequence,PBM 8-mer E-score
1,TATATATA,0.228 ± 0.091
2,GCCTCGGA,-0.187 ± 0.058
3,ATTATGTA,0.247 ± 0.0099
4,TTACAAAA,0.126 ± 0.043
5,GGGGTGAA,0.0293 ± 0.058
6,AATTTGAA,0.149 ± 0.027
7,CACTGACC,-0.132 ± 0.086
8,AAGTGTGA,0.0524 ± 0.053
9,ACACATGT,0.346 ± 0.023
10,ACCGCGTG,0.294 ± 0.022
11,ACGCACGC,0.174 ± 0.014
12,ACATATAA,0.336 ± 0.069
13,TAACGTGA,0.101 ± 0.052
14,GTAGTAGA,0.0328 ± 0.058
15,CTAATCAG,-0.0349 ± 0.028
16,ATGTAATA,0.2587 ± 0.0011
17,CGTTGGGA,-0.0152 ± 0.0038
18,GAATGTGA,0.0628 ± 0.06
19,GAACCCAA,-0.136 ± 0.086
20,TCACCGCA,-0.0327 ± 0.14
21,TCTCGACA,-0.0258 ± 0.011
22,CCATTAAC,0.239 ± 0.015
23,GTAAAGTA,0.284 ± 0.074
24,AACAACAT,0.168 ± 0.037
25,ACCACGTG,0.477 ± 0.026

row,Sequence,PBM 8-mer E-score
1,CGTCGGAG,-0.1482 ± 0.0013
2,TTATTAAA,0.142 ± 0.044
3,AGTACATA,0.147 ± 0.081
4,TCACTCAA,0.0768 ± 0.022
5,ATCCTAAG,-0.054 ± 0.025
6,ACATACAC,0.165 ± 0.057
7,CCTTGTAC,0.176 ± 0.15
8,CATAATAG,0.229 ± 0.017
9,GTAATAAA,0.154 ± 0.041
10,GTATGATA,0.323 ± 0.069
11,GACGTGAC,0.0637 ± 0.034
12,CACGTGGG,0.447 ± 0.062
13,CGTCGGGC,-0.152 ± 0.008
14,AATATTTC,0.209 ± 0.035
15,AGGTGATG,-0.00343 ± 0.027
16,CAGCGCAC,-0.171 ± 0.087
17,TGATATAA,0.211 ± 0.09
18,TACAAGAA,0.2 ± 0.064
19,ACGGTTCA,-0.138 ± 0.047
20,ATTGACTA,-0.0128 ± 0.0061
21,GAAAAATA,0.158 ± 0.027
22,ATCTCTCC,-0.0165 ± 0.16
23,TACATAAA,0.239 ± 0.025
24,CTCAGGAG,-0.162 ± 0.071
25,CCCCGCCC,0.322 ± 0.043

row,Sequence,PBM 8-mer E-score
1,GCACATGC,0.166 ± 0.06
2,ACTATGGC,-0.0571 ± 0.07
3,ACGTGTAG,0.19 ± 0.087
4,CGCAAGTC,-0.182 ± 0.004
5,CTATCTTC,0.137 ± 0.013
6,CGATATAA,0.267 ± 0.016
7,CAAGATAA,0.253 ± 0.064
8,CGCCATTA,-0.0752 ± 0.029
9,ATAATAGA,0.0729 ± 0.052
10,GACGCTAA,-0.13 ± 0.072
11,AAAATATA,0.21 ± 0.055
12,CATGATTA,0.281 ± 0.049
13,GGGTTCCA,-0.11 ± 0.023
14,AACAATTA,0.259 ± 0.0043
15,ACACGCGC,0.0651 ± 0.19
16,AAAAATAT,0.229 ± 0.035
17,ATTCCCCA,0.209 ± 0.066
18,TCAATCCA,0.105 ± 0.008
19,CGAAAATA,0.00928 ± 0.085
20,CTTTCAAA,0.267 ± 0.044
21,ACTCGCTA,-0.111 ± 0.17
22,ATTATTAA,0.212 ± 0.035
23,CGTGTATA,0.2 ± 0.044
24,GAAAACAC,0.0158 ± 0.069
25,CTATTTAA,0.0343 ± 0.057

row,Sequence,PBM 8-mer E-score
1,GATGCTGC,-0.0878 ± 0.08
2,AAGGCGGA,-0.113 ± 0.044
3,GCTTGCAA,0.0886 ± 0.032
4,GACGTGGA,0.04 ± 0.064
5,AGGATGCG,-0.118 ± 0.034
6,AATTAGTC,0.0746 ± 0.11
7,GTACAAAC,0.116 ± 0.0057
8,AGATGCAG,-0.0831 ± 0.013
9,CTTAATAA,0.0902 ± 0.011
10,ACATCATA,0.249 ± 0.038
11,AAGAAAGA,-0.00904 ± 0.054
12,CATAGCAA,0.209 ± 0.024
13,AACACGCG,0.202 ± 0.042
14,TTAAATAA,0.18 ± 0.063
15,TTGTACAA,0.284 ± 0.073
16,ACCACATG,0.319 ± 0.077
17,AAGATACA,0.316 ± 0.024
18,GCCTCAGA,-0.218 ± 0.018
19,CAGAGCCA,-0.17 ± 0.01
20,TAAGAGAA,-0.0222 ± 0.03
21,ATGTTGTA,0.284 ± 0.016
22,CAAGCATG,0.134 ± 0.038
23,GCACGTGC,0.454 ± 0.049
24,GCGTGACC,0.0743 ± 0.024
25,CCGAAAGG,-0.0656 ± 0.13

row,Sequence,PBM 8-mer E-score
1,CCAGCTCG,-0.23 ± 0.058
2,GAGTCGGC,-0.146 ± 0.055
3,CTCCTTAC,0.0913 ± 0.013
4,ATCGTACA,0.159 ± 0.048
5,CCTAATAA,0.103 ± 0.096
6,AATATTCC,0.149 ± 0.012
7,ATGTATCG,0.213 ± 0.065
8,TAGTAACA,0.239 ± 0.066
9,AGGCACGA,0.109 ± 0.032
10,ACTCCATC,-0.129 ± 0.053
11,ACGCACGT,0.288 ± 0.066
12,AACGTGCC,-0.0196 ± 0.033
13,AACGCCAC,-0.111 ± 0.023
14,AGTATAAC,0.097 ± 0.009
15,AACCTGAA,0.0509 ± 0.081
16,AATGAAAT,0.0911 ± 0.04
17,AATATAAG,0.207 ± 0.045
18,ACGTGGAG,0.245 ± 0.14
19,GCATATGC,0.24 ± 0.032
20,ATTCTATG,0.109 ± 0.0098
21,ATCATGTC,0.225 ± 0.024
22,TAAGAACA,0.239 ± 0.0029
23,ATATCATA,0.253 ± 0.14
24,CTGAATAC,-0.0332 ± 0.1
25,ATGTAAAT,0.154 ± 0.09

row,Sequence,PBM 8-mer E-score
1,ATTAGATA,0.262 ± 0.057
2,AGCCAGCC,-0.293 ± 0.06
3,GTACGATA,0.163 ± 0.033
4,ATCCAGCC,-0.09 ± 0.07
5,CCTGTGAC,-0.0438 ± 0.0042
6,AAAGATGT,0.203 ± 0.0026
7,CAGTGCTA,-0.08 ± 0.053
8,ACGGTGTG,-0.143 ± 0.056
9,CGATATAC,0.0102 ± 0.0034
10,GATGTACC,0.0595 ± 0.065
11,ATACGTAT,0.308 ± 0.0025
12,AAACGTGG,0.201 ± 0.0053
13,AAATAAAT,0.156 ± 0.054
14,ATATGCTC,0.171 ± 0.015
15,ACCAACAT,0.0339 ± 0.18
16,ACCACATC,-0.0454 ± 0.028
17,CTTTTAGC,0.0351 ± 0.039
18,TAAAAGTA,0.189 ± 0.074
19,CCGAGTAA,-0.0803 ± 0.014
20,AATCTATA,0.143 ± 0.05
21,AATACAAA,0.343 ± 0.042
22,AGACGGGA,-0.0877 ± 0.053
23,CTACGATA,0.082 ± 0.02
24,ATATACGA,0.247 ± 0.017
25,AATACTAC,0.197 ± 0.038

row,Sequence,PBM 8-mer E-score
1,AACATTGA,0.0179 ± 0.032
2,GCATATAA,0.113 ± 0.027
3,CTATCGTC,-0.0258 ± 0.024
4,TCGAACGA,0.0488 ± 0.053
5,ATTAATCG,0.0839 ± 0.061
6,AACGGCAC,-0.107 ± 0.11
7,ACATCACC,-0.0768 ± 0.063
8,GAATAACA,0.175 ± 0.11
9,GAAGCTTA,0.129 ± 0.018
10,GACGCGTA,0.0707 ± 0.061
11,GTTTAATA,0.218 ± 0.022
12,AACACCAA,0.239 ± 0.018
13,ACCGAGAA,-0.187 ± 0.0095
14,GATGTGAA,0.105 ± 0.079
15,CTTGTAAA,0.217 ± 0.015
16,TAAAACCA,0.131 ± 0.048
17,AATAGTAT,0.24 ± 0.012
18,ACGTGGCT,0.249 ± 0.1
19,CACGTGCC,0.419 ± 0.076
20,ACTATATA,0.235 ± 0.028
21,GATAAAGA,0.195 ± 0.048
22,CCACCCCC,-0.12 ± 0.084
